Bioassay records from PubChem.
MCF10A rerep: DNA re-replication induction in MCF 10a cells; MCF 10A DNA re-replication, Hoechst nuclear intensity, 48 h; Potency, µM (series often up to 46.1 µM), for inactives: at the highest dose activity, positive = re-replication, hits mostly activators; 350,000 compounds, 2.9% hits; AID 624296; also: potency is read from the fitted curve at half-maximal effect; % of control where 0% means no effect; nearly all actives have a fitted effect of over 50% in size
IL1B secr inh: inhibitors of inflammasome signaling (IL-1 beta secretion). THP-1 LPS/ATP IL-1B secretion, AlphaLISA, 16 h; active compounds read low. activity change, % at 57.5 µM. 360,000 compounds, 4.7% hits. AID 743279; in the data active = activity change below about -50%; inconclusive = mostly about -30% to -49%; also: % is scaled to controls: 0 for no effect and ±100 for the full control effect
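Secreted IL-1B measured by AlphaLISA bead assay after 16 h compound exposure of THP-1 cells; compounds (final up to 57.5 uM) added 1 h before LPS (250 ng/mL) and ATP (1.25 mM) stimulation; lower signal means less secretion.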
TDP1 cell CPT: DT40-hTDP1 cell growth loss with CPT; chicken DT40 Tdp1-/-;hTDP1 cells + 20 nM CPT, ATP luminescence, 48 h; Potency, µM (doses to about 46.2 µM), inactives show at the top dose activity change, negative = growth inhibition, actives largely listed as inhibitors; 420,000 compounds, 12% hits; AID 686979; also: potency is read from the fitted curve at half-maximal effect; % is scaled to controls: 0 for no effect and ±100 for the full control effect; nearly all actives have a fitted effect of over 55% in size
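Chicken DT40 Tdp1-/- cells complemented with human TDP1, 400 cells/well, exposed to compounds plus 20 nM camptothecin for at least 48 h at 37 C; viability read as ATP content by CellTiter-Glo luminescence.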
TDP1 cell noCPT: qHTS for Inhibitors of human tyrosyl-DNA phosphodiesterase 1 (TDP1): qHTS in cells in absence of CPT; DT40 Tdp1-/- hTDP1 cells, no CPT, ATP luminescence, 48 h; Potency, µM (top dose mostly 46.2 µM), without a hit: at the highest dose activity change, negative = growth inhibition, hits mostly inhibitors; 420,000 compounds, 15% hits; also: potency is read from the fitted curve at half-maximal effect; % is scaled to controls: 0 for no effect and ±100 for the full control effect; nearly all actives have a fitted effect of over 55% in size
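Growth kinetics read by CellTiter-Glo luminescence after ≥48 hr at 37 °C. Cells: DT40 Tdp1-/- stably carrying human TDP1, 400 per well, compound exposure in the absence of CPT (DMSO vehicle).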
SW480 rereplic: DNA re-replication induction in SW480 cells. SW480 DNA re-replication, Hoechst DNA content imaging, 48 h. Potency, µM (series often up to 46.1 µM), for inactives: at the top dose re-replication activation, hits mostly activators. 340,000 compounds, 1.8% hits; also: potency is read from the fitted curve at half-maximal effect; % of control where 0% means no effect; nearly all actives have a fitted effect of over 55% in size
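Quantitative HTS format with DMSO vehicle controls; 48 hr drug incubation at 37 C, then 40 min Hoechst staining and scanning imager measurement at 405 nm excitation.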
Chronic BCR inh: chronic active BCR signaling inhibition | AID 493014 | Potency, µM (series often up to 46.1 µM), inactives show top-dose activity change, negative = inhibition, hits mostly inhibitors | ABC-DLBCL IkBa-CBG/CBR reporter, luminescence ratio, 4 h | 340,000 compounds, 0.05% hits; active = well fitted inhibition curve with a large enough effect in the signal ratio, with a control signal flat, not every such curve was filed as active; inconclusive = small, poorly fitted or top-dose-only effect, or effect the other way, or a change in a side signal; the % refers to the signal ratio;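 also: potency is read from the fitted curve at half-maximal effect; plate controls were basal doxycycline-induced cells for no effect and cells given 10 µM MG132 for full effect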
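TMD8 human ABC-DLBCL cells with doxycycline-inducible IκBα–green luciferase fusion and unfused red luciferase, in 0.5% FBS medium; compounds up to 46 uM, 4 h at 37C. Green/red luminescence ratio, filter-overlap corrected, fitted to concentration-response curves.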
An asterisk follows results filed as active; ? = inconclusive; · = not tested or not shown; ! = a repeat was not active; [ ] = another dose, or the depositor's remark. A selection: hits, their analogues and other compounds. The true share with any hit is near 19%. Unless noted, calls follow the shape of the dose curve; as a rule, active = well fitted curve in the direction sought with a large enough effect; inconclusive = small, poorly fitted or top-dose-only effect, or another doubt; inactive = no such curve, though single readings can be large; an effect the other way counts as inactive or inconclusive.

SMILES	MCF10A rerep	IL1B secr inh	TDP1 cell CPT	TDP1 cell noCPT	SW480 rereplic	Chronic BCR inh
Cc1oc(-c2cccs2)nc1CNC[C@H]1O[C@@H](n2cnc3c(N)ncnc32)[C@H](O)[C@@H]1O	-14%	8	-19%	-19%	?	-7%
C=CCOc1ccc(/C=N/NC(=O)CC(=O)NC2CCCCC2)cc1	-1%	-7	-3%	0%	-4%	6%
Cc1ccc2ccccc2c1CSc1nc(N)nc2c1ncn2CC(C)C	21%	?	?	?	2%	·
N#C/C(=C\c1ccc(Oc2ccc(C(F)(F)F)cc2[N+](=O)[O-])cc1)c1nc2ccccc2[nH]1	?	-13	-74%	21µM*	?	16%
COc1ccc(-c2cc(C(=O)Nc3cc(OC)c(OC)c(OC)c3)no2)cc1OC	?	7	?	?	0%	?
CC(C)C(=O)Nc1nc2cc3c(cc2s1)OCCO3	15%	4	21µM*	15µM*	5%	?
CC(=O)Nc1ccc(C(=O)CN2C(=O)CSC2=O)cc1	0%	-6	12%	13%	0%	?
Cc1cc(Br)c(NC(=O)CN2CCCC2)c(Br)c1	?	-18	-1%	-10%	-6%	1%
NS(=O)(=O)c1cccc(NC(=O)c2cncc(Br)c2)c1	-12%	-20	-8%	11%	-4%	?
CCOc1ccc2nc(N3CCCC(C(=O)NCCCN4CC(C)CC(C)C4)C3)sc2c1 (configuration not stated)	15%	-53*	18µM*	18µM*	?	?
O=C(C[C@H]1C/C=C\C[C@H](NC(=O)OCC2c3ccccc3-c3ccccc32)C(=O)OC[C@@H]2CCCN2C1=O)NCCO	3%	15	4.1µM*	5.8µM*	-20%[9.22 µM]	0%
Cc1cccc(Oc2sc(C(=O)c3ccccc3)c(N)c2C#N)c1C	?	-62*	-18%	?	4%	?
C=CC[C@@H](CC(=O)N[C@@H](CO)Cc1ccccc1)C(=O)N[C@@H](C)COC(=O)[C@@H](CC=C)Cc1ccc(F)cc1	-25%	5	-28%	?	0%	1%
O=C(Cn1c(=O)oc2cc(S(=O)(=O)N3CCCCC3)ccc21)NCc1ccc(F)cc1	·	·	5.2µM*	5.8µM*	·	·
Cc1ncc2c(c1CNC(=O)c1ccc3c(c1)OCO3)CCN(C(=O)c1ccc3ccccc3c1)C2	·	·	7%[9.04 µM]	-19%	·	·
O=C(NCc1ccccc1)c1cc(C2CCCCN2C(=O)c2ccc3c(c2)CCO3)on1 (configuration not stated)	·	-9	?	?	·	·
Cn1c(=O)c(C(=O)COC(=O)c2cc(C3CC3)nc3ccccc23)c(N)n(Cc2ccccc2)c1=O	?	-8	21µM*	16µM*	8%	1%
CCCN1CCc2c(sc(NC(=O)c3ccc(S(=O)(=O)N4CCN(C(=O)OCC)CC4)cc3)c2C(N)=O)C1	?	-98*	?	?	21µM*	-4%
CCCCN(CC)C(=O)C1CCC(CNS(=O)(=O)c2cccc3nsnc23)CC1 (configuration not stated)	4%	-4	23µM*	9.2µM*	-21%	0%
Cc1c(C(=O)N2CCOCC2)[nH]c2c1C(=O)CC(c1ccccc1Cl)C2 (configuration not stated)	12%	-17	3.3µM*	4.1µM*	15%	-1%
Cc1ccc(N(Cc2cc(=O)[nH]c3ccccc23)C(=O)CCl)c(C)c1	?	-105*	15µM*	15µM*	23µM*	?
O=C(O)c1ccc(-n2nncc2-c2ccccc2)cc1	-6%	2	-17%	-13%	-11%	-4%
CCn1nnnc1SCC(=O)N(C)C1CCS(=O)(=O)C1 (configuration not stated)	0%	-15	-7%	-8%	-3%	-7%
COc1ccc(CCN2CC(C(=O)OCC(=O)c3c(N)n(CC(C)C)c(=O)n(C)c3=O)CC2=O)cc1OC (configuration not stated)	·	21	21µM*	13µM*	·	·
O=S(=O)(Nc1ccc(-c2ccc(N3CCCC3)nn2)cc1)c1ccccc1Cl	·	·	?	-24%	·	·
SMILES	MCF10A rerep	IL1B secr inh	TDP1 cell CPT	TDP1 cell noCPT	SW480 rereplic	Chronic BCR inh
COc1ccccc1NC(=O)c1ccc([N+](=O)[O-])o1	?	-83*	13µM*	16µM*	7.3µM*	·
O=S(=O)(NCc1ccccc1Cl)c1ccc(-c2cnc(C3CC3)o2)cc1	·	·	3.7µM*	2.9µM*	·	·
CCn1c(=NC(=O)C2COc3ccccc3O2)sc2c(OC)ccc(OC)c21 (configuration not stated)	16%	-22	?	15µM*	-24%	?
Cc1ccc(OCCN2C(=O)c3ccccc3C2=O)cc1	5%	27	10%	4%	1%	-8%
COc1ccc(C)cc1NC(=O)C(=O)NCC(c1cccnc1)N1CCN(c2ccccc2F)CC1 (configuration not stated)	·	·	?	18µM*	·	·
Clc1ccc(Nc2nc(-c3ccccc3)c3cc(Cl)ccc3n2)cc1	·	·	5%	-7%	·	·
Cc1c(C(=O)OC2CCCCCC2)[nH]c2c1C(=O)CC(c1ccc(N(C)C)cc1)C2 (configuration not stated)	·	·	-4%	?	·	·
O=C(NCc1cccc(Cl)c1)C1CCC(=O)N(CCN2CCOCC2)C1 (configuration not stated)	0%	0	9%	-1%	2%	6%
COc1ccc(-c2ccc(OC)c([C@H]3[C@H]4C=CC[C@@H](C)[C@@H]4C(=O)N3Cc3ccccc3)c2)cc1C	25%	26	?	10µM*	-3%	?
CCOC(=O)N1CCN(C(=O)C2CCCN(Cc3nc(-c4ccc(Cl)cc4)oc3C)C2)CC1 (configuration not stated)	19%	?	9.2µM*	5.8µM*	20%	16%
CC(=O)Nc1ccc(S(=O)(=O)Nc2cccc(-n3c(C)nc4ccccc4c3=O)c2)cc1	4%	-11	-4%	-8%	2%	-24%
COc1cccc(Nc2cc(C)nc3ccccc23)c1	1%	9	?	21µM*	6%	4%
CCOC(=O)C1CCN(c2c(C(=O)c3ccccc3)cnc3ccc(Cl)cc23)CC1	-6%	37	23µM*	18µM*	-2%	?
CCN1C[C@@H]2[C@@H]3C(=O)N(C)C(=O)[C@@H]3[C@](C)(C1=O)N2C(=O)c1ccc(C(F)(F)F)cc1	26%	-1	-16%	-8%	-31%	·
COc1cc(-c2nc(-c3ccc(NC(=O)c4ccc5c(c4)OCO5)cc3)no2)cc(OC)c1OC	9.2µM*	?	?	?	?	?
CCC[N+]1(CC#CC(O)(c2ccccc2)C2CCCCC2)CCCCC1 (configuration not stated)	4%	-14	-27%	?	-15%	?
COc1cc(/C=N/NC(=O)c2cccc([N+](=O)[O-])c2)ccc1O	3%	10	1%	5%	-5%	?
